About 64,000 (15%) of roughly 420,000 compounds were called active. Roughly 27% stayed inconclusive and do not appear here. The list is a sample of the results. Unmarked numbers belong to inactive results. The call rests on the fitted dose curve; in most records, active means well fitted inhibition curve with a large enough effect; inconclusive means small, poorly fitted or top-dose-only effect; inactive means flat fitted curve, though single readings scatter.
Assay: qHTS for Inhibitors of human tyrosyl-DNA phosphodiesterase 1 (TDP1): qHTS in cells in absence of CPT; further: nearly all actives have a fitted effect of over 55% in size
Details: DT40 Tdp1-/- hTDP1 cells, no CPT, ATP luminescence, 48 h; activity change, negative = growth inhibition: at 46.2 µM (top of the series)
In short: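 Luminescent ATP content (CellTiter-Glo) served as the growth readout. Knockout chicken DT40 cells expressing human TDP1 were exposed to compounds without camptothecin for a minimum 48 hr at 37 °C.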
On the % scale 0 is the no-effect control and ±100 the full control effect; potency means the concentration at half of the fitted maximal effect.

| SMILES | activity change, negative = growth inhibition | Potency |
| --- | --- | --- |
| CCOc1cc(S(=O)(=O)NC2CC(C)(C)NC(C)(C)C2)ccc1F | -14.5% | – |
| CC1(C)O[C@@H]2[C@H](O1)[C@@H](COS(=O)(=O)O)O[C@H]2n1ccc(=O)[nH]c1=O | 0.812% | – |
| CCN1CCCC1CNC(=O)Cn1cnc2ccc(S(=O)(=O)N3CCC(C)CC3)cc2c1=O (stereo unspecified) | 14.1% | – |
| C[C@]12CC[C@H](O)CC1=CCC1C2CC[C@@]2(C)C1CC[C@@H]2NC(=O)CCC(=O)O (stereo partly specified) | -8.9% | – |
| O=C(OCc1cc2ccccc2[nH]c1=O)c1cccnc1 | -6.84% | – |
| CC1CCCCC1NC(=O)Cn1cnc2c1c(=O)n(C)c(=O)n2C (stereo unspecified) | 2.55% | – |
| CCc1ccc(CNC(=O)C2CCN(c3nnc(C)c4c(C)n(-c5ccc(C)cc5)nc34)CC2)cc1 | – | 5.17 µM (active) |
| O=c1c(CCc2ccccc2)nc2cnc(N3CCNCC3)nc2n1Cc1cccs1 | -1.32% | – |
| CCOC(=O)c1cnc(-c2ccccc2)nc1Oc1ccc(C)cc1 | -11.3% | – |
| COc1ccc(NC(=O)Cn2ncn3c(cc4ccccc43)c2=O)c(OC)c1OC | -14.5% | – |
| Cc1ccccc1-c1nnn(CC(=O)c2ccc(S(=O)(=O)N3CCCC3)cc2)n1 | -26.4% | – |
| O=C(c1ccc(Cl)cc1)n1nc(-c2cccnc2)nc1NCc1ccc(F)cc1 | -17.7% | – |
| COc1ccc(Cl)cc1S(=O)(=O)N1CCC(O)(c2ccc(Cl)cc2)CC1 | -23.4% | – |
| CCOC(=O)c1cc(-c2sc(NC(=O)c3ccccc3)nc2C)n(CCO)n1 | – | 6.51 µM (active) |
| COc1ccccc1-c1noc(CSc2nc(C)cc(=O)[nH]2)n1 | -1.42% | – |
| O=C(C1CCCN1S(=O)(=O)c1ccc(Br)cc1)N1CCOCC1 (stereo unspecified) | 5.59% | – |
| O=C(Cn1c[n+](CC(=O)c2ccc([N+](=O)[O-])cc2)cn1)c1ccc([N+](=O)[O-])cc1 | – | 20.6 µM (active) |
| COc1cc(-c2nnc(NC(=O)C3=COCCO3)o2)cc(OC)c1OC | 5.88% | – |
| CCN(CC(=O)NC(=O)NCc1ccccc1)Cc1nc2ccccc2c(=O)[nH]1 | -25.3% | – |
| O=C1CCCc2c1nc(-c1cccc(Cl)c1)n2O | -24.8% | – |
| O=C(c1cccs1)N(C(=O)c1cccs1)c1ccccn1 | -1.91% | – |
| CC(C)Cc1nnc(NC(=O)CCc2ccccc2)s1 | -6.82% | – |
| Cc1cc(C)cc(NC(=S)NCCCN2CCOCC2)c1 | 1.47% | – |
| COc1cccc(-c2cc3nc4c(c(N5CCC6(CC5)OCCO6)n3n2)CCCC4)c1 | – | 20.6 µM (active) |
| Cc1nn(-c2ccccc2)c2[nH]c(C(F)(F)F)cc(=O)c12 | -13.2% | – |
| CCOc1ccc2cc(C#N)c(SCC(=O)OC)nc2c1 | -16.1% | – |
